# From PubChem BioAssay (Tox21)
# Several values for one entry are separate records, joined by “and”; a condition that tells them apart may be missing. Identical values can stand only once. Inconclusive results are not listed. A call without a number means that no potency is given here. Activity calls are given as the source filed them. Calls come from the whole dose curve; as a rule, active = well fitted cell-killing curve with a large enough effect in the repeat runs; inconclusive = weak or mixed curves, or effect the other way; inactive = no such curve, though single readings can be large or run the other way.
# Experiment: qHTS assay to identify small molecule antagonists of the thyroid receptor (TR) signaling pathway - cell viability counter screen (AID 743064); note: nearly all actives have a fitted effect of over 50% in size
# Conditions: GH3.TRE-Luc viability, CellTiter-Fluor, 24 h; series mostly up to 70.3 µM
# Text: National Center for Advancing Translational Sciences [NCATS]
# NIH Chemical Genomics Center [NCGC]
# U.S. Environmental Protection Agency [EPA]
# National Institutes of Environmental Health Sciences [NIEHS]
# National Toxicology Program [NTP]
# U.S. Food and Drug Administration [FDA]
# Thyroid receptor (TR), a nuclear hormone receptor, plays an important role in development, proliferation, differentiation, metabolism, brain function, and cardiovascular system. […] To profile the Tox21 10K compound library in TR signaling, a cell-based GH3-TRE-Luc assay (GH3.TRE-Luc cell line, developed by the laboratory of Dr. Albertinka J. Murk, Wageningen University) was used to measure the inhibition of TR. GH3 (rat pituitary tumor) cells stably expressing a TR activity sensor consisting of two TR response elements and a luciferase reporter gene. The cytotoxicity of the Tox21 compound library against the GH3.TRE-Luc cell line was tested in parallel by measuring the cell viability using CellTiter-Fluor assay (Promega, Madison, WI) in the same wells.
# Tox21 Assay Protocol Summary:
# GH3.TRE-Luc cells were dispensed at 1500 cells/4 uL/well into 1536-well white solid bottom plates using a Multidrop Combi dispenser (Thermo Fisher Scientific Inc., Waltham, MA). After the assay plates were incubated at 37 C for 4 hours, 23 nL of library compound or DMSO controls was transferred to the assay plates by a pintool station (Kalypsys, San Diego, CA), followed by addition of 1 ul of T3 (1 nM, final concentration in the wells) to stimulate TR transactivation. The assay plates were incubated at 37 C for 23.5 h, and then 1 uL of CellTiter-Fluor reagent (Promega, Madision, WI) of measuring cytotoxicity was added to each well using a Bioraptr Flying Reagent Dispenser (FRD) workstation (Beckman Coulter, Indianapolis, IN, USA). The plates were incubated at 37C and 5% CO2 for additional 30 min, and fluorescence intensity was measured by a ViewLux plate reader (PerkinElmer, Shelton, CT).
# Potency is the fitted concentration of half-maximal effect.
row,SMILES,Potency
1,COc1cccc(CCc2ccccc2OCC(CN(C)C)OC(=O)CCC(=O)O)c1 (stereo not given),23.7 µM (active)
2,C[C@@]12C(=O)OC(=O)[C@]1(C)C1CCC2O1,2.27 µM (active)
3,SCCCCCCCCS,inactive
4,CC(=O)Oc1ccc(C2(c3ccc(OC(C)=O)cc3)C(=O)Nc3ccccc32)cc1,inactive
5,c1ccc(Nc2cccc3ccccc23)cc1,69.5 µM (active)
6,O=C1Nc2ccc(Cl)cc2[C@@](C#CC2CC2)(C(F)(F)F)O1,29.8 µM (active)
7,CC(CN(C)C)CN1c2ccccc2CCc2ccccc21 (stereo not given),4.52 µM (active)
8,CCCCOC(=O)C(C)CC (stereo not given),inactive
9,Oc1ccc(-c2ccccc2)c(Cl)c1,inactive
10,CN1[C@@H]2CC[C@H]1CC(OC(=O)C(CO)c1ccccc1)C2 (stereo not given in full),inactive
11,C(=C/c1ccccc1)/c1ccccc1,inactive
12,C=CCCCCCCC=C,inactive
13,O=Cc1ccc(F)cc1,inactive
14,CCCCCCCCCCCCOC(=O)c1cc(O)c(O)c(O)c1,3.05 µM (active) and 2.43 µM (active)
15,CC(C)(c1cc(Br)c(OCCO)c(Br)c1)c1cc(Br)c(OCCO)c(Br)c1,47.5 µM (active)
16,C=C[C@](C)(O)CC[C@@H]1[C@@]2(C)CCCC(C)(C)[C@@H]2CC[C@@]1(C)O,43.3 µM (active)
17,COC(=O)NCCC[Si](OC)(OC)OC,inactive
18,C=CC(C)(CCC=C(C)C)OC(=O)/C=C/c1ccccc1 (stereo not given),inactive
19,CCCCCCOc1cc(C)c(O)c(C)c1C,49.2 µM (active)
20,NCCCC(O)(P(=O)(O)O)P(=O)(O)O,inactive

row,SMILES,Potency
1,CCN(CC)CCNc1ccc(CO)c2sc3ccccc3c(=O)c12,4.73 µM (active)
2,COC(=O)C1=C(C)NC(C)=C(C(=O)OCCCN2CCC(c3ccccc3)(c3ccccc3)CC2)C1c1cccc([N+](=O)[O-])c1 (stereo not given),11.9 µM (active)
3,NC1(c2ccc(-c3nc4ccn5c(=O)[nH]nc5c4cc3-c3ccccc3)cc2)CCC1,13.3 µM (active)
4,COc1cc(C(=O)NS(=O)(=O)c2ccccc2C)ccc1Cc1cn(C)c2ccc(NC(=O)OC3CCCC3)cc12,29.8 µM (active)
5,CSc1ccc2c(c1)N(CCC1CCCCN1C)c1ccccc1S2 (stereo not given),7.5 µM (active) and 8.6 µM (active)
6,c1ccc(Sc2ccccc2)cc1,inactive
7,CN1[C@@H]2CC[C@@H]1CC(OC(=O)C(CO)c1ccccc1)C2 (stereo not given in full),inactive
8,CC1(C)C(=O)N(Br)C(=O)N1Br,inactive
9,NC(=O)c1ccccc1N,inactive
10,O=Nc1ccc(NO)cc1,inactive
11,CCCCCCOc1ccc(O)cc1,12.2 µM (active)
12,CC(=O)Nc1ccc(O)cc1,inactive
13,Cc1c(-c2ccc(O)cc2)n(Cc2ccc(OCCN3CCCCCC3)cc2)c2ccc(O)cc12,9.44 µM (active)
14,COCC(=O)O[C@]1(CCN(C)CCCc2nc3ccccc3[nH]2)CCc2cc(F)ccc2[C@@H]1C(C)C,1.5 µM (active)
15,COC(=O)CC(C)CCC=C(C)C (stereo not given),inactive
16,COc1cc(C=C2CCC/C(=C\c3ccc(O)c(OC)c3)C2=O)ccc1O,7.5 µM (active)
17,CC=O,2.86 µM (active)
18,O=C(O)c1cccc(Cl)n1,inactive
19,Cc1c(C)n(Cc2ccccc2)c2ccc(C(=O)OCCN(C)C)cc12,7.5 µM (active)
20,Cc1cn[nH]c1,inactive
